Compound activity (PubChem)
Most compounds without a hit are left out; they make up all but 11% or so of the library.
HADH2 inh: qHTS Assay for Inhibitors of HADH2 (Hydroxyacyl-Coenzyme A Dehydrogenase, Type II); 3-hydroxyacyl-CoA dehydrogenase type-2 (Homo sapiens), Q99714; recombinant HADH2, NADH fluorescence, beta-hydroxybutyryl-CoA; Potency, µM (top dose mostly 57.1 µM), for inactives: at the highest dose activity change, negative = inhibition, actives largely listed as inhibitors; 73,000 compounds, 3.4% hits; AID 886, 2007; also: nearly all actives have a fitted effect of over 60% in size
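NADH fluorescence (ex 360/em 450 nm) read every 30 s for 4 min; activity taken as last-minus-first time point difference. Enzyme 20 nM, NAD+ 1 mM, beta-hydroxybutyryl-CoA 90 uM, pH 9.0 Tris buffer.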
15-hLO inh: qHTS Assay for Inhibitors of 15-hLO (15-human lipoxygenase) | Polyunsaturated fatty acid lipoxygenase ALOX15 (Homo sapiens), P16050 | purified 15hLO-1, xylenol orange hydroperoxide absorbance | Potency, µM (titrated, usually from 57.1 µM), for inactives: at the highest dose activity change, negative = inhibition, most hits filed as inhibitors | 74,000 compounds, 1.4% hits | AID 887, 2007; also: nearly all actives have a fitted effect of over 55% in size
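Compounds were preincubated 15 min at room temperature with 40 nM purified human enzyme (25 mM Hepes pH 7.5, 0.01% Triton X-100); 50 uM arachidonic acid reacted 6 min. Fe-xylenol orange detection, 30 min, absorbance ratio 573/405 nm.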
Luciferase inh: qHTS Assay for Inhibitors of Firefly Luciferase; Luciferin 4-monooxygenase (Photinus pyralis), P08659; purified firefly luciferase, luminescence, 8 min; Potency, µM (highest dose often 57.1 µM), for inactives: at the top dose activity change, negative = inhibition, hits mostly inhibitors; 72,000 compounds, 2.2% hits; AID 411, 2009; also: nearly all actives have a fitted effect of over 40% in size
Target sequence (P08659 whole entry, looked up): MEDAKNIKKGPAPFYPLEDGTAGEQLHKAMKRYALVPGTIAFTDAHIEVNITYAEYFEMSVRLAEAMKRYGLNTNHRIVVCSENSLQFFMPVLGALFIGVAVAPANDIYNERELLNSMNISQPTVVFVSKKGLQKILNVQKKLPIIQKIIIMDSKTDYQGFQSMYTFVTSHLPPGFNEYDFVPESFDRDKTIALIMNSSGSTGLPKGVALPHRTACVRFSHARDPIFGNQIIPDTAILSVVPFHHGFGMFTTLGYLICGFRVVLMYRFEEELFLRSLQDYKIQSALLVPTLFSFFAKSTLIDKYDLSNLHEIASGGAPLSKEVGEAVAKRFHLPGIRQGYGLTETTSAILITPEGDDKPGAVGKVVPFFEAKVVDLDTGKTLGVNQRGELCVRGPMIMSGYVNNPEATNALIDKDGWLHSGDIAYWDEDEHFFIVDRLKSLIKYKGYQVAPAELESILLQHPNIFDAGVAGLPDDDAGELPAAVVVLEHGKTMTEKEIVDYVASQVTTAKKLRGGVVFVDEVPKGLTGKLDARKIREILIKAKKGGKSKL
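Inhibition of light generation by firefly luciferase from ATP and luciferin was profiled with concentration-response curves per sample, ATP held at 10 uM within the enzyme's linear range. Plates were read by luminescence after an 8-minute ambient incubation.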
PK Bst: Pyruvate Kinase. purified pyruvate kinase, luminescence ATP production; ribose 5-phosphate activator present at AC10. Potency, µM. 51,000 compounds, 1.2% hits; in the data active = potency below about 11 µM; inconclusive = mostly about 12 µM to 25 µM;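 the screen sought inhibitors and activators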;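 also: scaled between full activation by ribose 5 phosphate and full inhibition by luteolin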
ERK AVP block: qHTS Assay for Inhibitors of the ERK Signaling Pathway using a Homogeneous Screening Assay | HEK293-V1b, vasopressin-stimulated pERK AlphaScreen | Potency, µM (doses to about 57.5 µM), without a hit: at the top dose activity, negative = inhibition, most hits filed as inhibitors | 72,000 compounds, 0.99% hits | AID 995, 2007; also: nearly all actives have a fitted effect of over 55% in size
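Overnight-seeded V1b-HEK293 cells in 1% FBS got compound, then vasopressin (25 nM final, 5 min, 37C), then lysis buffer. AlphaScreen detection of phospho-ERK; activity normalized to basal and full-stimulation controls.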
HSD17B inhib: qHTS Assay for Inhibitors of HSD17B4, hydroxysteroid (17-beta) dehydrogenase 4; AID 893, 2007; recombinant HSD17B10, NADH fluorescence kinetic; 75,000 compounds, 7.6% hits; Potency, µM (doses to about 57.1 µM), for the others: at the top dose activity change, negative = inhibition, hits mostly inhibitors; 3-hydroxyacyl-CoA dehydrogenase type-2 (Homo sapiens), Q99714;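 also: the protocol describes HADH2 (HSD17B10) and not the HSD17B4 of the title; nearly all actives have a fitted effect of over 70% in size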
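Activity followed as NADH fluorescence increase (ex 360, em 450 nm) every 30 seconds for 4 min, using final 90 uM beta-hydroxybutyryl CoA and 1 mM NAD+. Recombinant His-tagged enzyme, 20 nM, pH 9.0 Tris buffer, 15 min compound preincubation.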
An asterisk follows results filed as active; i = inactive; ? = inconclusive; / = no result shown; [ ] = another dose, or the depositor's remark. Unless noted, calls follow the shape of the dose curve; as a rule, active = well fitted curve in the direction sought with a large enough effect; inconclusive = small, poorly fitted or top-dose-only effect, or another doubt; inactive = no such curve, though single readings can be large; an effect the other way counts as inactive or inconclusive. Unless noted, % is scaled to controls: 0 for no effect and ±100 for the full control effect; potency is read from the fitted curve at half-maximal effect.

SMILES	HADH2 inh	15-hLO inh	Luciferase inh	PK Bst	ERK AVP block	HSD17B inhib
O=C(Nc1ccc2c(c1)OCO2)C1CCN(S(=O)(=O)c2cccc3cccnc23)CC1	2.4%	-4.6%	0.2%	6.67*	5.9%	?
CCOC(=O)C(C)Sc1ccc2nnc(-c3ccc(F)cc3)n2n1 (stereo not given)	?	?	-0.4%	>57	-6.4%	31.6µM*
CC(C)C[C@H](NC(=O)[C@@H](O)[C@@H](N)Cc1ccccc1)C(=O)O	-7.6%	11.6%	0.3%	/	1.4%	-7.5%
c1ccc(-n2nnnc2SCc2cn3cccnc3n2)cc1	25.1µM*	19.6%	-0.5%	>57	15.0%	31.6µM*
CC1(C)Cc2nc3sc4c(N(CCO)CCO)ncnc4c3cc2CO1	/	/	-8.2%[25.5 µM]	>25.6	/	/
Cc1ccc(NC(=O)CSCC(N)=O)cc1C	1.1%	6.31µM*	-26.6%	>57	-14.9%	25.1µM*
Cc1ccc(S(=O)(=O)N[C@H]2COC(=O)C/C=C\[C@H](C)[C@@H](NS(=O)(=O)c3ccc(C)cc3)COC(=O)C/C=C\[C@@H]2C)cc1	7.1%[11.4 µM]	3.7%[11.4 µM]	0.9%[11.4 µM]	/	0.1%[11.5 µM]	2.2%[11.4 µM]
Cn1c(C(=O)NCCCN2CCCCCC2)cc2c(=O)n(C)c3ccccc3c21	-11.2%	6.4%	0.3%	/	-27.4%	25.1µM*
COc1cc(C=O)ccc1O	-5.7%	7.9%	/	/	1.4%	-8.5%
Cc1ccc2nc(-c3ccc4c(c3)OCCO4)cc(C(=O)O)c2c1	-3.4%	-10.5%	12.6µM*	?	0.0%	-16.7%
CCOc1ccc(-c2nc(-c3ccccc3)no2)cc1OCC	-7.2%	6.3%	-13.2%	/	12.3%	25.1µM*
Cc1ccc(C)n1NC(=O)c1cccs1	-5.0%	15.8µM*	1.5%	>57	-27.0%	-12.9%
COc1ccc2nc3sc(C(=O)N4CCN(C)CC4)cc3cc2c1	20.5%	-26.4%	-20.7%	/	-13.4%	25.1µM*
COC(=O)c1sc2ccccc2c1C(=O)OC	-1.5%	-2.2%	1.9%	>57	?	-14.1%
CCOC(=O)CC(=O)Nc1ccccc1C(=O)O	-6.6%	7.8%	2.3%	/	0.2%	-1.4%
O=C1C(Cl)=C(Nc2ccccc2O)C(=O)N1c1ccccc1	1µM*	?	-15.8%	/	-9.8%	-14.5%
O=C(O)c1cccc(-n2nnnc2SCc2ccccn2)c1	1.3%	4.6%	0.4%	>57	-14.5%	11.0%
Cc1cccc2[nH]c(-c3ccc(NC(=O)c4ccco4)cc3)nc12	?	-24.9%	15.8µM*	?	11.0%	134.2%
Nc1ncnc2nn([C@H]3O[C@@H](CO)[C@@H](O)[C@H]3O)nc12	9.3%[11.4 µM]	-0.1%[11.4 µM]	2.1%[11.4 µM]	/	-2.1%[11.5 µM]	-5.0%[11.4 µM]
CCN(CC)c1nc(N)c2c(N)nc3c(c2c1C#N)CC(c1ccccc1)O3 (stereo not given)	?	-18.2%	1.9%	>57	?	31.6µM*
Cc1cc(C)c(S(=O)(=O)Nc2ccc(C(=O)O)c(O)c2)cc1C	?	-7.4%	/	/	/	-13.4%
Cc1occc1C(=O)Nc1ccc2ccccc2c1	-11.3%	?	20µM*	/	-29.5%	?
COCCn1c(=O)c(CCc2ccccc2)nc2cnc(Oc3ccc(OC)cc3)nc21	3.3%	3.4%	1.1%[11.4 µM]	/	-4.1%	2.9%
